Laboratory results taken from PubChem BioAssay AID1851 (National Center for Advancing Translational Sciences (NCATS), 2009).
Where “and” joins values, the source holds several entries; their conditions need not be identical. Identical values can stand only once. Hit rate of the full screen: of about 16,000 compounds, about 5,800 (36%) were called active. About 23% were inconclusive and are not listed. Calls come from the whole dose curve; as a rule, active = well fitted curve in the direction sought with a large enough effect; inconclusive = small, poorly fitted or top-dose-only effect, or effect the other way; inactive = no such curve, though single readings can be large or run the other way. The list shows a part of the results. Where a structure was tested more than once in an assay, its records may differ in their call.

target: Cytochrome P450 2C19 (Homo sapiens) (UniProt P33261); assay: Cytochrome panel assay with activity outcomes; details: recombinant CYP, pro-luciferin dealkylation, luminescence, p450-cyp2c19; series mostly up to 57.1 µM
Sequence (P33261 whole entry, looked up): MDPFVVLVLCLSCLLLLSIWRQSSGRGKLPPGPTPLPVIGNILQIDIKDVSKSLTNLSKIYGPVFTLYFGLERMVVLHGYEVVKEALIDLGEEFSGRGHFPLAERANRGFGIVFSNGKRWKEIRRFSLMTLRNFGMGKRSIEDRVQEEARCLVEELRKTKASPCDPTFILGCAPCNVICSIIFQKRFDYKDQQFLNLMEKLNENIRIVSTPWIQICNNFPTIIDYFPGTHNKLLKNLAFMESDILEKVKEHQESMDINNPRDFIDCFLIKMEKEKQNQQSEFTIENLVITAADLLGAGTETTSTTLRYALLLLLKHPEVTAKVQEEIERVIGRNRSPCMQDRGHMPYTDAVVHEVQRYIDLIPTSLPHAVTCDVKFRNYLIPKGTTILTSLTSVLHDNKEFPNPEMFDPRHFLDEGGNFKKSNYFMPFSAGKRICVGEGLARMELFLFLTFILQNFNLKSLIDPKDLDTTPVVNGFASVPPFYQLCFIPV
% is set by controls: 0 for no effect and ±100 for the full control effect.

AC50, active:
N#C/C(=C/c1ccc(N2CCCC2)c([N+](=O)[O-])c1)c1nc2ccccc2[nH]1 1.26 µM
O=C(NCC1CCCO1)c1cc(-c2ccc(Cl)cc2Cl)on1 (stereo not given) 15.8 µM
CN(C)C(=C(C#N)C#N)N1CCN(c2ccc(Cl)c(Cl)c2)CC1 10 µM
CCOC(=O)c1ccc(NC(=O)C2(c3ccc(OC)cc3)CCOCC2)cc1 2.24 µM
NCCCCCCCCCCNS(=O)(=O)c1cccc2c(Cl)cccc12 0.0794 µM
O[C@@H](C1=C/C(=C\c2ccncc2)c2ccccc21)c1ccncc1 0.158 µM
COc1ccc(C2(CNC(=O)/C=C/c3ccco3)CCCC2)cc1OC 7.94 µM
Cc1ccc(N(Cc2ccccc2)Cc2ccccc2)cc1 2 µM
CCCc1c(O)c2ccccc2n(-c2ccccc2)c1=O 11.2 µM
Cc1occc1C(=O)NNC(=O)Cc1ccccc1 10 µM
Cc1ccc(Cl)cc1N1CCN(S(=O)(=O)c2ccc3c(c2)OCCO3)CC1 3.98 µM
CCN(CC)c1ccc(NC(=O)c2cccc(F)c2)c(C)c1 15.8 µM
Cc1cc(NC(=O)c2cc(C(C)C)on2)no1 14.1 µM
c1ccc2c(Nc3ccncc3)nc(-c3ccc4c(c3)OCO4)nc2c1 3.98 µM
CNc1ncnc2c1ncn2[C@H]1C[C@H](OP(=O)(O)O)[C@H](COP(=O)(O)O)O1 1 µM
COc1ccc2ccccc2c1/C=C\C(=O)c1ccccc1 0.316 µM
COc1ccccc1CNCc1cccs1 8.91 µM
O=C(OCc1ccc(Cl)cc1Cl)c1cccnc1Cl 0.355 µM
CCOc1ccc(N/N=C(/C#N)C(N)=O)cc1 4.47 µM
Cc1ccc(C(=O)C(OC(=O)CN2C(=O)c3ccccc3C2=O)c2ccccc2)cc1 (stereo not given) 3.55 µM
O=C(Cc1ccccc1[N+](=O)[O-])NCCSCc1c(F)cccc1Cl 2.51 µM
OCCNCCCOc1cccc(Cl)c1Cl 3.98 µM
c1ccc(Nc2ncnc3ccc(-c4ccoc4)cc23)cc1 2 µM
CCn1cnc2sc(C(=O)N3CCN(c4ccc(OC)cc4)CC3)c(C)c2c1=O 10 µM
O=P(Cc1cc[n+]([O-])cc1)(c1ccccc1)c1ccccc1 15.8 µM
Cc1cc2nc(-c3ccc(SCC(=O)N4CCc5ccccc54)nc3)[nH]c2cc1C 3.98 µM
Cc1[nH]c2c(C)ccc(C)c2c1CC(=O)O 0.316 µM
C[C@@H]1CC[C@H]2C(=O)NC[C@@H](O)CN2[C@@H]1c1ccc(Br)cc1 2 µM
FC(F)(F)c1ccccc1-c1ccc2ncnc(NC3CCNCC3)c2c1 3.98 µM
Cc1cc2ccccn2c1C(=O)c1ccc(Cl)cc1 1.26 µM

AC50, inactive:
CS(=O)(=O)N1CCC2(CC1)CN(c1ncccn1)C2
NC(=O)c1cccc(N)c1
O=C(NCCNC[C@@H](O)COc1ccc(O)cc1)N1CCOCC1
c1ccc2c(N3CCNCC3)nc(-c3ccc4c(c3)OCO4)nc2c1
COc1ccc(NC(=O)N2CC3(CCN(S(=O)(=O)c4ccccc4)CC3)C2)cc1
CC1(C)OC(=O)C(=CNc2cccc(O)c2)C(=O)O1
Cc1ccccc1-c1ccc2ncnc(N3CCN(C)CC3)c2c1
O=C(Nc1ccc(S(=O)(=O)N2CCCC2)cc1)c1ccc(CN2CCOCC2)cc1
CCN(CC)CCOC(=O)C1(C2CCCCC2)CCCCC1
CCCOc1ccccc1-c1nc2n[nH]nc2c(=O)[nH]1
CC1(C)O[C@H]2C[C@@H]3[C@H]4CCC5=CC(=O)CC[C@@]5(C)[C@]4(F)[C@@H](O)C[C@@]3(C)[C@@]2(C(=O)CCl)O1
NCCCCC(=O)O
Nc1c2c(nc3ccccc13)CCCC2
O=C(NNC(=O)C1CCN(S(=O)(=O)c2ccc(Cl)cc2)CC1)c1ccc(Cl)cc1
NC(=O)c1ncn([C@@H]2O[C@@H](CO)[C@@H](O)[C@H]2O)c1O
c1ccc(C(c2ccccc2)N2CC3(CCNCC3)C2)cc1
CCC1(C)Nc2ccccc2C(=O)N1O (stereo not given)
CCCc1c(OCCCOc2ccc(OCC(=O)O)cc2)ccc(CC=O)c1O
O=C(Oc1ccccc1)N1CCC2(CC1)CN(c1ncccn1)C2
Nc1[nH]n2c(=O)c3c(nc2c1N=Nc1ccccc1)CCCC3
CCc1ccc(NC(=O)c2cc(C(C)C)on2)cc1
C=CCc1ccccc1OC[C@H](O)CNC(C)C
CC1(C)CCC(NC(=O)[C@H](N)CCC(=O)O)CC1
COc1cc(OC)c2c(c1Cl)O[C@@]1(C2=O)[C@H](C)CC(=O)C[C@@H]1OC
CN(C(=O)C(Cl)Cl)c1ccc(OC(=O)c2ccco2)cc1
CC(=O)N1CCC2(CC1)CCN(c1cccc(-c3ccccc3)c1)CC2

AC50, inactive and 3.98 µM (active):
Cc1scc2c1N(C(=O)CN1CCN(C)CC1)c1ccccc1NC2=O

activity, negative = inhibition, inactive:
Nc1n[nH]c2ccccc12 -23.5% [at 11.4 µM]
C[C@H]1O[C@@H](CC(=O)O)Cc2c1c(O)c1c(O)cc(-c3cc(=O)c4c(=O)c5c(c(=O)c=4c3=O)C[C@H](CC(=O)O)O[C@@H]5C)c(O)c1c2O -5.68% [at 11.4 µM]
O[C@H](COc1ccccc1)CN1CCCCC1 3.88% [at 11.4 µM]
O=C(O)c1cccc(SSc2cccc(C(=O)O)c2)c1 -33.7% [at 11.4 µM]
O=C(CSc1ncnc2nc[nH]c12)c1ccccc1 6.64% [at 11.4 µM]
CC(C)(CC(=O)Nc1ccccc1)C(=O)O 43% [at 11.4 µM]
CC(=O)OC[C@@H]1O[C@@H](O/N=C2/C[C@@H](O)[C@@H](O)[C@@H]3[C@@H]4C(=O)N(C5CCCCC5)C(=O)[C@H]4CC[C@@H]23)[C@H](OC(C)=O)[C@H](OC(C)=O)[C@@H]1OC(C)=O 2.25% [at 11.4 µM]
C[C@H]1CCCC=CC2C[C@H](OC(=O)CN(C)C)C[C@@H]2[C@@H](O)/C=C\C(=O)O1 (stereo not given in full) 8.1% [at 11.4 µM]
